Compound activity as filed in PubChem.
Mtb hypoxia rep: reduces hypoxia-regulated biosensor signal in M. tuberculosis. M. tuberculosis hypoxia-regulated fluorescent reporter, fluorescence. fluorescence inhibition, % (no concentration beside the values). 300,000 tested, 0.1% active. AID 1159583; in the data active = fluorescence inhibition mostly above about 23%, no sharp cut-off; inactive = mostly below about 17%
SSB-PriA inh: blocks PriA binding to SSB C-terminal tail; AID 1272365; AlphaScreen SSBct-PriA binding, biotinylated peptide; inhibition, % at 33 µM; 430,000 tested, 0.6% active; in the data active = inhibition mostly above about 37%, no sharp cut-off; inactive = mostly below about 20%;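 note: plate controls were negative control peptide for no effect and reference peptide for full effect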
CCHF vOTU inh-1: CCHFV vOTU protease inhibition; Pep-AMC fluorescence; 370,000 tested, 0.55% active; inhibition, % at 11.5 µM; note: 0% = vehicle wells with enzyme and 100% = no enzyme wells
RN4220 kill: S. aureus RN4220 growth inhibition. OD600, 16 h. inhibition, % (no concentration beside the values). 330,000 tested, 0.33% active; in the data active = inhibition above about 85%;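 note: plate controls were untreated cells for no effect and reference antibiotic for full effect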
ugtP null kill: growth inhibition of S. aureus ugtP deletion strain | growth inhibition, % (concentration not given with the values) | 330,000 tested, 0.54% active | AID 1259309 | S. aureus RN4220 ugtP deletion, OD600 growth, 16 h; in the data active = growth inhibition above about 68%;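 note: plate controls were untreated wells for no effect and antibiotic for full effect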
CCHF vOTU inh-2: CCHFV vOTU protease inhibition, confirmation. shares compounds with CCHF vOTU inh-1. Recombinant CCHFV vOTU, Pep-AMC fluorescence. inhibition, % at 11.5 µM. 1,900 tested, 17% active. AID 686976
* = called active by the depositor; . = no result given. In the library only some 1.4% were active in any assay of this set; here they are far more common. Cut-off read from the data, not from the text of the source, unless noted: active = inhibition above about 30%; inactive = the rest.

SMILES	Mtb hypoxia rep	SSB-PriA inh	CCHF vOTU inh-1	RN4220 kill	ugtP null kill	CCHF vOTU inh-2
COc1ccc2nc(N3C(=O)C(O)=C(C(=O)c4ccco4)C3c3ccc(OC)c(OC)c3)sc2c1 (centres undefined)	.	.	34*	.	.	2
Cc1nnc(Sc2cc(NCCCO)c([N+](=O)[O-])c3nonc23)s1	-5	0	31*	0	-4	9
CCCN1CCCc2cc(CCNC(=O)C(=O)Nc3ccc(OC)cc3OC)ccc21	.	36	.	.	.	.
CNc1ccc2nc3ccccc3[n+](C)c2c1	.	-15	102*	.	.	79*
COc1ccc(NC(=O)/C(C#N)=C\c2ccc(-c3cccc(C(=O)O)c3C)o2)cc1	7	3	14	4	8	.
CN=C(Nc1cccnc1)c1cccc(C(F)(F)F)c1	11	5	49*	1	12	-14
CC(O)(CNC(=O)C(=O)Nc1cccc(C(F)(F)F)c1)c1cc2ccccc2o1 (centres undefined)	.	-2	.	.	.	.
CCc1cc(-c2onc(C)c2-c2cscn2)c(O)cc1OC	3	-1	31*	4	0	-7
O=C(Nc1nc2c(s1)CN(C(=O)Nc1ccc3c(c1)OCO3)CC2)C1CC1	.	3	.	.	.	.
CC(=NNC(=O)Cc1ccc(Cl)cc1)c1cccc(NC(=O)c2cccnc2)c1	6	-21	.	-3	13	.
NC(=S)NN=C(c1ccccc1)c1ccccc1	4	11	6	-1	2	.
CSc1ccc2nc(NC(=O)c3cccc(C(F)(F)F)c3)sc2c1	.	3	.	.	.	.
O=C(CSc1ccc(-c2ccccn2)nn1)Nc1ccc(F)cc1F	.	11	-11	3	11	.
CCOc1ccc(NC(=O)CN(C)C(=O)c2ccc(C)o2)cc1OCC	6	28	32*	4	10	-23
COc1nn(C)cc1C(=O)Nc1ccc(C(=O)Nc2c(C)n(C)n(-c3ccccc3)c2=O)cc1	.	9	.	.	.	.
O=S(=O)(NCCn1ccnc1-c1ncccn1)c1ccc(OC(F)(F)F)cc1	.	1	.	.	.	.
COc1cc(NS(=O)(=O)c2ccc(NC(=O)C(c3ccccc3)c3ccccc3)cc2)nc(OC)n1	.	-7	.	.	.	.
CCC(C(=O)NCCN1CCn2cc(OC)c(=O)cc2C1=O)c1ccccc1 (centres undefined)	.	-4	.	.	.	.
O=C(C1CC=CCC1)N1CCC2(CC1)OCCN2S(=O)(=O)c1ccc(Cl)cc1 (centres undefined)	.	-11	.	.	.	.
CCN(C(=O)CSc1nnc(SC(C)C)s1)C1CCS(=O)(=O)C1 (centres undefined)	.	-18	37*	.	.	-11
CC(C)C[C@@H](CN1CCC[C@@H]1CN1C(=S)NC[C@@H]1Cc1ccc(O)cc1)N1C[C@H](Cc2ccc(O)cc2)N(CC2CCCCCC2)C1=S	.	.	32*	.	.	-17
O=C(c1ccc(COc2ccc(Cl)cc2)o1)N1CCN(Cc2ccc3c(c2)OCO3)CC1	3	16	30*	4	4	6
CCN(CC)S(=O)(=O)c1ccc(N/N=C/c2ccc(O)cc2O)nc1	.	.	16	.	.	.
CCOC(=O)c1c(C)oc2c1cc(NS(=O)(=O)c1ccc(C(=O)O)cc1)c1ccccc12	-13	10	45*	9	0	4
COc1ccc2nc3cccc(OC)c3nc2c1	11	10	6	11	8	.
SMILES	Mtb hypoxia rep	SSB-PriA inh	CCHF vOTU inh-1	RN4220 kill	ugtP null kill	CCHF vOTU inh-2
CCc1ccc([C@@H]2CC=C(C(=O)O)[C@H](c3ccc(C)cc3)N2S(=O)(=O)c2ccc(C)cc2)cc1	-4	1	32*	68	45	16
COC(=O)C(N=Nc1cccc(C(F)(F)F)c1)=C(C)O	.	-4	.	.	.	.
COc1cc([N+](=O)[O-])cc2sc(NC(=O)c3cc(-c4ccccc4)nc4ccccc34)nc12	.	-1	.	.	.	.
O=C(c1ccc(Br)o1)N1CC[C@H](Oc2cccnn2)C1	.	-14	.	.	.	.
O=C1C=C(Nc2ccccc2O)c2ccccc2C1=O	13	43	97*	77	71	74*
CCc1ccc(S(=O)(=O)/N=C2\C=C(NS(=O)(=O)c3ccccc3)C(=O)c3ccccc32)cc1	15	.	54*	28	15	11
CCOc1cc(/C=C2\C(=O)N(c3ccc(C(N)=O)cc3)N=C2C)ccc1OC(=O)c1cccs1	9	24	.	14	6	.
CCCC(=O)OCCNc1cc(SCc2ccco2)c2nonc2c1[N+](=O)[O-]	.	2	10	11	-16	.
Cn1c(SCC(=O)N2CCCC2)nc2cc(-c3ccccc3)sc2c1=O	.	-10	.	.	.	.
COC1=C(Br)C(=O)c2nc(C)ccc2C1=O	.	.	115*	.	.	83*
